The record followed here is PubChem BioAssay (Tox21).

In assay [1] the target is Thyrotropin receptor (Homo sapiens) (UniProt P16473). Kind of assay: qHTS assay to identify small molecule antagonists of the thyroid stimulating hormone receptor (TSHR) signaling pathway (AID 1259385; calls by dose curve; further: nearly all actives have a fitted effect of over 20% in size). The gist of the method:
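TSHR-HEK293 cells were plated and held 18 h at 37C/5% CO2, then given compound plus Ro20-1724 and stimulated with TSH at 1.5 ng/mL final. After 30 min at room temperature, cAMP was detected with cAMP-d2/anti-cAMP-cryptate (1 h) by fluorescence.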
For orientation: qHTS replaces the single test concentration by a dilution series.

Assay [2] concerns the target Progesterone receptor (Homo sapiens) (UniProt P06401). Nature of the assay: qHTS assay to identify small molecule agonists of the progesterone receptor (PR) signaling pathway (AID 1346784; calls by dose curve; further: nearly all actives have a fitted effect of over 30% in size). Summed up:
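Cells (PR-UAS-bla HEK 293T, GripTite) were plated in assay medium containing 2% charcoal-stripped FBS and incubated 6 hr. Test compounds in DMSO were added for 16 hr at 37C. FRET substrate was then loaded for 2 hr at room temperature before fluorescence reading.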

Assay [3] shares this target. Kind of assay: qHTS assay to identify small molecule antagonists of the progesterone receptor (PR) signaling pathway (AID 1346795; active means well fitted inhibition curve with a large enough effect in the signal ratio in the repeat runs, not every such curve was filed as active; the % refers to the signal ratio; further: potency means the concentration at half of the fitted maximal effect). Summed up:
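Antagonist mode: compounds tested against 1 nM (final) promegestone stimulation in HEK293T cells expressing PR-UAS-bla reporter, 16 hr at 37C, 5% CO2; beta-lactamase activity detected via B/G FRET substrate after 2 hr at room temperature.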

Assay [4] is described as follows: qHTS assay to identify small molecule antagonists of the progesterone receptor (PR) signaling pathway - cell viability counter screen (AID 1346798). Further: series mostly up to about 92 µM; nearly all actives have a fitted effect of over 50% in size. The gist of the method: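 Counter screen for cytotoxicity: viability of PR-UAS-bla HEK293T cells was measured with CellTiter-Glo luminescence following 16 hr compound exposure in the presence of R5020.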
Assay [5] in a line: qHTS assay to identify small molecule agonists of the progesterone receptor (PR) signaling pathway - cell viability counter screen (AID 1346799; calls by dose curve; further: nearly all actives have a fitted effect of over 45% in size). The gist of the method: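 Cells (PR-UAS-bla HEK293T) are plated at 3,000/well in 2% charcoal-stripped FBS medium, rested 6 hr, dosed and incubated 16 hr at 37C. CellTiter-Glo is then added and luminescence measured after 30 min at room temperature.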

Assay [6] is described as follows: qHTS assay to identify small molecule antagonists of the TGF-beta/Smad signaling pathway - cell viability counter screen (AID 1346824). Further: nearly all actives have a fitted effect of over 50% in size. Summed up:
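SBE-bla HEK 293T cells were plated overnight at 37 C, then given compounds in DMSO plus TGF-beta1 (added as 0.25 ng/mL solution) for 5 hr. After the bla read, CellTiter-Glo was added to the same wells and luminescence read after 30 min at room temperature.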

Assay [7] can be described thus: qHTS assay to identify small molecule agonists of the TGF-beta/Smad signaling pathway - cell viability counter screen (AID 1346829). Further: top concentration of the series differs between compounds; nearly all actives have a fitted effect of over 45% in size. The gist of the method:
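Cytotoxicity counter screen: CellTiter-Glo luminescence (30 min, room temperature) measured in the SBE-bla HEK 293T reporter wells after 5 hr compound treatment at 37 C and the 2 hr substrate step.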

Assay [8] can be described thus: qHTS assay to identify small molecule agonists of the TGF-beta/Smad signaling pathway (AID 1346859; active means well fitted activation curve with a large enough effect in the signal ratio in the repeat runs, not every such curve was filed as active; the % refers to the signal ratio; further: series mostly up to about 77 µM). Summed up:
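Reporter line: HEK 293T with stably integrated SBE-controlled beta-lactamase. Compound exposure lasts 5 hr at 37 C and 5% CO2; substrate loading follows for 2 hr at room temperature, with emission read at 460 and 530 nm.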

Assay [9] concerns the target Thyrotropin-releasing hormone receptor (Homo sapiens) (UniProt P34981). Kind of assay: qHTS assay to identify small molecule antagonists of the thyrotropin-releasing hormone receptor (TRHR) signaling pathway (AID 1346877; active means well fitted inhibition curve with a large enough effect in the repeat runs, not every such curve was filed as active; further: series mostly up to about 51 µM). The gist of the method: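 TRHR-expressing HEK293 cells loaded with calcium dye for 2 h at 37 C; compounds pre-incubated 5 min at room temperature before TRH challenge at 1 nM final. Intracellular calcium fluorescence read kinetically for 3 min; 15 concentrations in triplicate.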

Assay [10] has the same target. Nature of the assay: qHTS assay to identify small molecule agonists of the thyrotropin-releasing hormone receptor (TRHR) signaling pathway (AID 1346891; calls by dose curve; further: series mostly up to about 58 µM). Summed up:
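Cells: TRHR-Hek293, seeded and incubated 18 h. Dye loading: 2 h at 37 °C. Compound added from DMSO stock by pin tool. Read-out: kinetic calcium fluorescence over 3 min.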

A short description of assay [11]: Human pregnane X receptor (PXR) small molecule agonists, qHTS cell viability counter screen (AID 1346977). Further: nearly all actives have a fitted effect of over 50% in size. The gist of the method:
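Cytotoxicity counter screen run in the same wells as the PXR luciferase assay, using PXR-Luc HepG2 cells in charcoal-stripped serum medium. Viability: CellTiter-Fluor fluorescence after 24hr compound treatment.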

Assay [12] is described as follows: Caspase-3/7 induction in HepG2 cells by small molecules, qHTS assay (AID 1346978). Further: nearly all actives have a fitted effect of over 15% in size. Summed up: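 Wild-type HepG2 cells (2,000/well) were settled 5 h at 37 C, 5% CO2, then exposed to compounds in DMSO for 17 h. Caspase-3/7 activity was read by luminescence 30 min after adding Caspase-Glo 3/7 reagent at room temperature.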
The nature of assay [13]: Caspase-3/7 induction in CHO-K1 cells by small molecules, qHTS cell viability counter screen (AID 1346979). Further: nearly all actives have a fitted effect of over 35% in size. Summed up: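 Cytotoxicity counter screen run in parallel with the caspase-3/7 assay: CHO-K1 cells, 16hr compound treatment at 37C, then CellTiter-Fluor for 1hr before fluorescence reading.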
Assay [14] can be described thus: Caspase-3/7 induction in HepG2 cells by small molecules, qHTS cell viability counter screen (AID 1346981). Further: series mostly up to about 92 µM; nearly all actives have a fitted effect of over 30% in size. Summed up:
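Wild-type HepG2 cells, 2,000/well, settled 5 hr at 37 C, 5% CO2 before compound addition. Viability read by CellTiter-Fluor fluorescence, reagent added after 16 hr compound exposure, then 1 hr at 37C, in the same wells as the caspase read.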

Assay [15] has as its target Nuclear receptor subfamily 1 group I member 2 (Homo sapiens) (UniProt O75469). Nature of the assay: Human pregnane X receptor (PXR) small molecule agonists, qHTS assay (AID 1346982). Further: nearly all actives have a fitted effect of over 35% in size. Summed up: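 PXR-Luc HepG2 reporter cells (CYP3A4-driven luciferase) in 5% charcoal-stripped FBS medium, plated 5 h before compound addition, then treated 24 h at 37C. Luciferase read by ONE-Glo luminescence after 30 min at room temperature.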

The target in assay [16] is Nuclear receptor subfamily 1 group I member 2 (Rattus norvegicus) (UniProt Q9R1A7). Kind of assay: Rat pregnane X receptor (rPXR) activation by small molecules, qHTS assay (AID 1346983). Further: nearly all actives have a fitted effect of over 20% in size. The settings on record: rPXR luciferase reporter cells, One-Glo luminescence, 24 h; hits give high values. The gist of the method:
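Cell-based rPXR luciferase reporter assay, 2,000 cells per well, rested 5hr at 37 C before compound addition in DMSO, then 24 hr at 37 C. One-Glo reagent was added and luminescence read after 30 min at room temperature.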

The target of assay [17] is Nuclear receptor subfamily 1 group I member 2 (Homo sapiens) (UniProt O75469). Nature of the assay: CYP3A4 induction through human pregnane X receptor (PXR) by small molecules, qHTS assay (AID 1346984). Further: nearly all actives have a fitted effect of over 40% in size. Summed up:
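DPX-2 HepG2 cells carrying a PXR response element and CYP3A4-promoter luciferase construct, treated with compounds 24 hr at 37C. Then P450-Glo CYP3A4 Luciferin-IPA substrate (3uM final) for 3 hr at 37C, One-Glo added, luminescence read.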

Assay [18] has the same target. Nature of the assay: Human pregnane X receptor (PXR) activation by small molecules, qHTS assay (AID 1346985). Further: nearly all actives have a fitted effect of over 40% in size. The gist of the method: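 DPX-2 cells (HepG2 co-transfected with a PXR response element and a CYP3A4-promoter luciferase construct) were seeded at 2,000 per well, rested 5 hr at 37C, then exposed to DMSO-dissolved compounds for 24 hr. Activation was read as luciferase luminescence.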

A short description of assay [19]: Caspase-3/7 induction in CHO-K1 cells by small molecules, qHTS assay (AID 1346980). Further: nearly all actives have a fitted effect of over 15% in size. Summed up: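 Wild-type cells were seeded at 1,500 per well and settled 5 hr at 37 C, 5% CO2, then exposed to DMSO-dissolved compounds for 17 hr. Caspase-Glo 3/7 reagent was added, and luminescence was read after 30min at room temperature.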
The nature of assay [20]: qHTS assay to identify small molecule agonists of the estrogen receptor alpha (ER-alpha) signaling pathway in the presence of an antagonist - cell viability counter screen (AID 1259386).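 Further: series mostly up to about 92 µM; cells exposed to compounds for 22 h at 37 °C before the viability read; nearly all actives have a fitted effect of over 30% in size.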 The gist of the method: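 Cell viability in VM7Luc4E2 cells (endogenous full-length ER-alpha) measured by CellTiter-Fluor fluorescence in the same wells as the luciferase screen. Cells pre-cultured 5 days in charcoal-stripped serum, then treated 22 h with compounds at 15 concentrations plus 10.0nM ICI-182,780.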

Values without a mark were called inactive. Records with an inconclusive call do not appear. The source made the active and inactive calls. Unless noted, the call rests on the fitted dose curve; in most records, active means well fitted curve in the direction sought with a large enough effect in the repeat runs; inconclusive means weak or mixed curves; inactive means no such curve, though single readings can be large; an effect the other way counts as inactive or inconclusive.
On the % scale 0 is the no-effect control and ±100 the full control effect.

Sequence of Thyrotropin receptor (Homo sapiens) (P16473 whole entry, looked up): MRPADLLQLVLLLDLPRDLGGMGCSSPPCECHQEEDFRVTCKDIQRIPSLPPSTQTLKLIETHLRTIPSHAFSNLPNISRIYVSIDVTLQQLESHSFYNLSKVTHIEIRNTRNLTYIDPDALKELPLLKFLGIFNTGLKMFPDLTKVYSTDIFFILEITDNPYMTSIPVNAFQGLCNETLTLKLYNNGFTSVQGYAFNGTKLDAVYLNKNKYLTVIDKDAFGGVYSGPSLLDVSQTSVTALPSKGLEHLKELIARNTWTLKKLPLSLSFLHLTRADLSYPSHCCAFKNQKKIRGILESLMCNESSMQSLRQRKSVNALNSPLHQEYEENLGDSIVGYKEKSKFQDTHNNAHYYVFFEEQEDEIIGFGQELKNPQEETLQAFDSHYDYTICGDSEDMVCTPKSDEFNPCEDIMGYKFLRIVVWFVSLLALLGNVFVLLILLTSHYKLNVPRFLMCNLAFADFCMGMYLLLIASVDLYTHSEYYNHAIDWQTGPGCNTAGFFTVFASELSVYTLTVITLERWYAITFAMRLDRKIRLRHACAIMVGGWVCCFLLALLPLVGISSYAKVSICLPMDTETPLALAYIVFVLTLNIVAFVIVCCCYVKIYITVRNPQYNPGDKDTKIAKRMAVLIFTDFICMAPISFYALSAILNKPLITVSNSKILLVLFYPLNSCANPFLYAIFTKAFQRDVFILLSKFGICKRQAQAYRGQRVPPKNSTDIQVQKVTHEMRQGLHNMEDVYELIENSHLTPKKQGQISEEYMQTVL
Sequence of Thyrotropin-releasing hormone receptor (Homo sapiens) (P34981 whole entry, looked up): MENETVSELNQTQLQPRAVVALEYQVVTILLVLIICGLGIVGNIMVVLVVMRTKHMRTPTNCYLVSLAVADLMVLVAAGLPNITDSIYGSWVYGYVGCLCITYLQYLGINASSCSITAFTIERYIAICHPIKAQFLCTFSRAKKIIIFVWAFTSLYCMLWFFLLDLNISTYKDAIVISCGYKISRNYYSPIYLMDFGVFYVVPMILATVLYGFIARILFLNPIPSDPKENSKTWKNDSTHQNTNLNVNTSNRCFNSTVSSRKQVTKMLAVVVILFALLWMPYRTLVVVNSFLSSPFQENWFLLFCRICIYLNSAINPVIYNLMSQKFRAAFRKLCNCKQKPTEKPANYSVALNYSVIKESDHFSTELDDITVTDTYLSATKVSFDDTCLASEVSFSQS
Sequence of Progesterone receptor (Homo sapiens) (P06401 whole entry, looked up): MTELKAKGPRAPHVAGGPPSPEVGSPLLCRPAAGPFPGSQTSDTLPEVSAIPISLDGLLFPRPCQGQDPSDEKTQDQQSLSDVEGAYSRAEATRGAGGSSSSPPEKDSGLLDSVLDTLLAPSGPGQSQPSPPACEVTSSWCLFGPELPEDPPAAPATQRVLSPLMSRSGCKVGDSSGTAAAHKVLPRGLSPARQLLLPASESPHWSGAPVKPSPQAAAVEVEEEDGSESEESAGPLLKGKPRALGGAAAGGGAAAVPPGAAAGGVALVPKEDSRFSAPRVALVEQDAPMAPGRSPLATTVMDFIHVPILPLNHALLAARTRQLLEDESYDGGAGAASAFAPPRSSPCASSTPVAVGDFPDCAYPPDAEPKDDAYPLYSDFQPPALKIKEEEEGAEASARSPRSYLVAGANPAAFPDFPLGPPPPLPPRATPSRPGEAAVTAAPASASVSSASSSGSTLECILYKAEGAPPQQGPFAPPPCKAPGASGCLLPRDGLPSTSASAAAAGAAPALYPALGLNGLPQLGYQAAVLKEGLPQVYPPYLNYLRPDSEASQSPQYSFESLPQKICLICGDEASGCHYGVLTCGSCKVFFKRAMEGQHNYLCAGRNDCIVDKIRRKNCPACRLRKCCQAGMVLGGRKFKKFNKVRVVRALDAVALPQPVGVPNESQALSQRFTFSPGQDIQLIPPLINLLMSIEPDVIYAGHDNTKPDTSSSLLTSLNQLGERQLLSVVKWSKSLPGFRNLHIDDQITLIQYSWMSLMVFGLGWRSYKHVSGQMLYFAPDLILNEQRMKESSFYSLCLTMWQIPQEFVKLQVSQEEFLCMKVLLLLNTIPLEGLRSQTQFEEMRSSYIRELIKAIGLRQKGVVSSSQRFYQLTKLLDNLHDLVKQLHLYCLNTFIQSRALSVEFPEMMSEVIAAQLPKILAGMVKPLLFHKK
Sequence of Nuclear receptor subfamily 1 group I member 2 (Homo sapiens) (O75469 whole entry, looked up): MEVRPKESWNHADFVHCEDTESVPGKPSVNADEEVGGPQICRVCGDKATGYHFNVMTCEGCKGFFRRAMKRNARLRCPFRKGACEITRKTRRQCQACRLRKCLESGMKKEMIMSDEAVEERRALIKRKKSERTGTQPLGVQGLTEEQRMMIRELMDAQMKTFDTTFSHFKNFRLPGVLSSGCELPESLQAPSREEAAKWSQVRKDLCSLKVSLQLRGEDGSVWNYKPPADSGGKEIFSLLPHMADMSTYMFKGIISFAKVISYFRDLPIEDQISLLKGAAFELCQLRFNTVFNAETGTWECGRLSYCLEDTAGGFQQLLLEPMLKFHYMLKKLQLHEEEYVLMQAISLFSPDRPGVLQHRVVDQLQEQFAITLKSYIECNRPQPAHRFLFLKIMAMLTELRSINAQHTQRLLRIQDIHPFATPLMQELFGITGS
Sequence of Nuclear receptor subfamily 1 group I member 2 (Rattus norvegicus) (Q9R1A7 whole entry, looked up): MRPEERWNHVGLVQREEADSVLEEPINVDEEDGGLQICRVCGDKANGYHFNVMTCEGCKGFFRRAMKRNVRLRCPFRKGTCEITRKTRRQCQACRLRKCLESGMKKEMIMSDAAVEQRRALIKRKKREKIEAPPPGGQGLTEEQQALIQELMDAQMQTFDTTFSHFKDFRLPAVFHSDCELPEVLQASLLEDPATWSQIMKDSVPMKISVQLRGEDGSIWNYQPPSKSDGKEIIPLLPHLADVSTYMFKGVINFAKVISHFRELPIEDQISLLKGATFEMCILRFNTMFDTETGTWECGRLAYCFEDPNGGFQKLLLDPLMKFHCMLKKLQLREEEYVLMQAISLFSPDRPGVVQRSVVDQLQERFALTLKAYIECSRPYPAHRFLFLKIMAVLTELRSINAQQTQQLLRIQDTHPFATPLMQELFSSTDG

In the case of `Nc1ncnc(Nc2ccccc2)n1`, the call in assay [1], in assay [6], in assay [7], in assay [8], in assay [9] and in assay [10] was inactive. Moreover, the Potency result in [2], in assay [3], in [4], in assay [5], in [11] and in [12] was “inactive” in each case. The Potency entry in [13], in [14], in assay [15], in [17] and in assay [18] was “inactive” in each case. Further, the max activation in assay [16] is 2.76%.
In the case of `CC(N)C(=O)OC(C)(C)Cc1ccc(Cl)cc1` (stereo unspecified), the result in [1], in assay [6], in assay [7], in assay [8] and in [19] was inactive. The Potency entry in assay [3], in assay [11], in assay [12], in assay [13], in assay [14] and in [15] was “inactive” each time.
`CN1CCN(CC(=O)N2c3ccccc3C(=O)Nc3cccnc32)CC1`: the results for the activity change, negative = inhibition in assay [1] and in [3] were 0.681% [at 8.39 µM] and 9.85% [at 8.39 µM], respectively. Moreover, the values for the activation in assay [2], in assay [8] and in assay [15] were -0.718% [at 8.39 µM], -0.857% [at 6.97 µM] and -11.1% [at 8.39 µM], respectively. Besides, the activity change, negative = cytotoxicity in assay [4] is 1.84% [at 8.39 µM]; in assay [7], -15% [at 6.97 µM]; in assay [11], 5.67% [at 8.39 µM]; in assay [13], 7.7% [at 8.39 µM]; in assay [14], -1.47% [at 8.39 µM]. For the same compound, the viability change, negative = cytotoxic in assay [6] is -11.9% [at 6.97 µM]. Moreover, the caspase activation in assay [12] was -1.35% [at 8.39 µM]. In addition, the caspase-3/7 activation in assay [19] is 0.448% [at 8.39 µM].
As to `CN(C)CCOCCO`, the outcome in [1], in assay [6], in assay [7], in assay [8], in [9] and in assay [10] was inactive. Moreover, the call in assay [19] was inactive. For the same compound, the Potency entry in [3], in assay [4], in assay [5], in [11], in assay [12] and in assay [13] was “inactive” each time. Besides, the Potency entry in assay [14] and in [15] was “inactive” in each case.
With `O=C(OCC1(COC(=O)c2cccnc2)CCCC(COC(=O)c2cccnc2)(COC(=O)c2cccnc2)C1O)c1cccnc1`, the compound was called inactive in [1], in [6], in [7], in [8] and in assay [19]. Moreover, the Potency entry in assay [3], in assay [4], in assay [5], in assay [11], in [12] and in assay [13] was “inactive” each time. Further, in assay [15], the Potency entry was “inactive”.
Turning to `CCCCCCOc1ccccc1C(N)=O`, the call in assay [1], in assay [6], in [7], in [8] and in assay [19] was inactive. The Potency result in assay [2], in assay [11], in assay [12] and in assay [14] was “inactive” each time. Besides, the Potency in [3] is 7.5 µM (active). Moreover, the max activation in assay [16] was 6.49%.
Turning to `CNS(=O)(=O)CCc1ccc2[nH]cc(C3CCN(C)CC3)c2c1`, the call in assay [1], in assay [6], in assay [7], in assay [8], in [9] and in assay [10] was inactive. Moreover, the call in assay [19] was inactive. Further, the Potency result in assay [2], in assay [3], in assay [4], in assay [5], in [11] and in assay [12] was “inactive” in each case. In addition, the Potency entry in [13] and in assay [15] was “inactive” in each case.
On to `CC(C)OC(=O)CCCCC(=O)OC(C)C`, for which the compound was called inactive in [1], in [6], in assay [7], in assay [8], in [9] and in assay [10]. Further, the compound was called inactive in assay [19]. Also, the Potency entry in assay [3], in assay [4], in [5], in [11], in assay [12] and in [13] was “inactive” throughout. For the same compound, the Potency entry in [14] and in [15] was “inactive” throughout.
With `O=C(OCC(COC(=O)c1cccnc1)(COC(=O)c1cccnc1)COC(=O)c1cccnc1)c1cccnc1`, the Potency entry in assay [20], in [2], in assay [3], in assay [4], in assay [5] and in [11] was “inactive” in each case. In addition, the Potency entry in [12], in [13], in assay [14] and in assay [15] was “inactive” each time. Besides, the call in assay [6], in assay [7], in assay [8], in assay [9], in assay [10] and in assay [19] was inactive.
